# Shiga inhibitor – Shiga toxin inhibition; Vero cells, Shiga toxin protein synthesis inhibition reporter; AID 2315; inhibition, % at 38.7 µM; 290,000 tested, 9.2% active; in the data active means inhibition mostly above about 28%, no sharp cut-off; inactive means mostly below about 43%; further: 0% is about no effect
# LASV entry inh – blocks Lassa virus binding to or entry into cells; Lassa virus pseudotype entry inhibition, cell reporter; Potency, µM (top dose mostly 37.9 µM), for the others: at the top dose activity change, negative = inhibition, hits mostly inhibitors; 300,000 tested, 1.2% active; AID 540256; calls by dose curve; tested in HEK293 cells; further: potency means the concentration at half of the fitted maximal effect; on the % scale 0 is the no-effect control and ±100 the full control effect; nearly all actives have a fitted effect of over 50% in size
# MARV entry inh – inhibitors of Marburg virus binding or cell entry; Marburg virus pseudotyped entry inhibition, cell reporter; Potency, µM (highest dose often 37.8 µM), for inactives: at the top dose activity change, negative = inhibition, most hits filed as inhibitors; 300,000 tested, 1.8% active; AID 540276; calls by dose curve; tested in HEK293 cells; further: potency means the concentration at half of the fitted maximal effect; on the % scale 0 is the no-effect control and ±100 the full control effect
# CHX counter – counter-screen hit for Shiga toxin inhibitors, cycloheximide; max response, %; 300,000 tested, 12% active; cell reporter, cycloheximide protein synthesis inhibition counterscreen; in the data active means max response mostly above about 13%, no sharp cut-off; inactive means mostly below about 14%; further: read at 38.3 µM for the half of the compounds with a filed dose; 0% is about no effect
# HCV inhibitor – inhibitors of hepatitis C virus infection; Huh7.5.1 HCVcc-Cre infection, luciferase reporter, 44 h; Potency, µM (doses to about 41.8 µM), for the others: at the highest dose activity change, negative = inhibition, usual class: inhibitors; 340,000 tested, 3.4% active; active means well fitted inhibition curve with a large enough effect; inconclusive means small, poorly fitted or top-dose-only effect, or another doubt; inactive means no such curve, though single readings can be large or run the other way; further: potency means the concentration at half of the fitted maximal effect; on the % scale 0 is the no-effect control and ±100 the full control effect
#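 Infectious HCV cell culture screen: compound-treated cells (1,000/well, pre-plated 4 h) are infected with HCVcc-Cre at roughly 0.5 moi and grown 44 h. Infection is quantified by luciferase signal after 15 min substrate incubation at room temperature.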
# FMDV antiviral – blocks foot and mouth disease virus; 410,000 tested, 1.2% active; FMDV antiviral cell-based qHTS; Potency, µM (highest dose often 57.9 µM), inactives show at the top dose activity change, negative = inhibition, actives largely listed as inhibitors; AID 1159524; calls by dose curve; tested in HEK293T cells; further: read-out not given here; potency means the concentration at half of the fitted maximal effect; on the % scale 0 is the no-effect control and ±100 the full control effect; nearly all actives have a fitted effect of over 45% in size
# * marks the source's active call; other numbers are inactive results; u = inconclusive; x = no result given; + = active, no number; [ ] = dose if it differs, or a comment. In the library only some 13% were active in any assay of this set; here they are far more common.
SMILES,Shiga inhibitor,LASV entry inh,MARV entry inh,CHX counter,HCV inhibitor,FMDV antiviral
C=CC[C@@H](CC(=O)N(CCO)Cc1ccccc1)C(=O)NC[C@H](OC(=O)[C@@H](CC=C)Cc1ccc(F)cc1)c1ccccc1,x,x,x,x,u,14µM*
CCOC(=O)C(=O)Nc1cccc(C(=O)OCC)c1,-3,2%,u,-1,15%,-14%
O=C(NC1CCCCC1)N(Cc1cc2cc3c(cc2[nH]c1=O)OCCO3)C1CCCCC1,-6,11%,u,-1,11µM*,-3%
CC1CN(C(=O)c2ccc(CNS(=O)(=O)c3cccc(C(F)(F)F)c3)cc2)CC(C)O1 (stereo not drawn),1,-30%,13µM*,-3,u,-14%
Cc1cc(C)n(-c2nc(C(=O)O)cs2)n1,-5,-4%,23%[46.1 µM],8,5%,3%
CCCCn1c(O)c(C(C)=NCc2cc(OC)cc(OC)c2)c(=O)[nH]c1=O,-16,-1%,-21%,-4,u,-7%
CCc1ccccc1NC(=O)Cn1cccc1C1=NC(c2ccccc2)CO1 (stereo not drawn),14,-1%,u,-3,u,-26%
CCN(CC)CCSc1nnc2c3cc(F)ccc3n(Cc3ccccc3)c2n1,-6,u,-1%[46.1 µM],-4,u,-3%
S=C(NCc1ccc(Cl)cc1)Nc1ccccc1,36,12%,3%[46.1 µM],8,-29%,13%
Cc1ccc(C(=O)N/N=C/c2ccc([N+](=O)[O-])s2)cc1,-23,u,11µM*,-3,2.8µM*,2.8µM*
Nn1c(SCc2cn3ccsc3n2)nnc1-c1ccncc1,16,19%,-3%,-5,-18%,-14%
CN(C)CCCNC1=CC(=O)OC12CCCCC2,15,17%,u,-3,5%,-24%
Cc1ccc2c(c1N)C(=O)c1ccccc1C2=O,x,x,x,x,-19%,18%
O=C(NC(C(=O)c1ccccc1)N1CCOCC1)c1cccs1 (stereo not drawn),33*,u,15%,22*,16%,56%
Cc1cc(C)c2nc(N(CCCN(C)C)C(=O)c3ccc4c(c3)OCCO4)sc2c1,x,u,u,x,11µM*,-24%
Cc1cc(OCC(=O)Nc2ccc(N3CCCC3)cc2)cc(C)c1Cl,-5,7%,0%,-1,u,-15%
Cc1ccc(NC(=O)C(=O)NN=C2CCCC2)cc1C,40,-4%,u,10*,13%,71%
Cc1ccc(-c2nc3ncccc3o2)cc1N,62*,x,x,49*,2%,58%
COC(=O)c1ccc(NC(=O)c2nc(S(=O)(=O)Cc3cccc(C)c3)ncc2Cl)cc1,25,u,u,13,u,28µM*
CCOC(=O)c1c(C)n(C)c2c(C)cc(O)c(OC(C)=O)c12,15,2%,u,-2,-23%,8%
CCN(CC)CCNC(=O)c1ccc(NC(=O)c2ccc(S(=O)(=O)N3CCCCCC3)cc2)cc1,x,6%,u,x,10µM*,9%
Cn1c(C(=O)N2CCCC(C(=O)NCCCSC3CCCCC3)C2)cc2sccc21 (stereo not drawn),-3,13µM*,u,-4,u,u
c1ccc(CSc2ncccn2)cc1,6,-3%,u,19*,0%,50%
CCSc1ncnc2sc(C)c(C)c12,-6,3%,21%,-5,5%,4%
C=CCNC(=O)/C(C#N)=C/c1ccc(OS(=O)(=O)c2ccc(C)cc2)c(OC)c1,21,13µM*,u,1,13%,20µM*
SMILES,Shiga inhibitor,LASV entry inh,MARV entry inh,CHX counter,HCV inhibitor,FMDV antiviral
COc1ccccc1Oc1ccc2c(c1)C(=O)N(c1cccc3ncccc13)C2=O,66*,-12%,u,41*,u,20µM*
NC1=NC(=Nc2ccccc2)c2ccccc21,40,13µM*,u,0,1%,u
O=C(Cn1c(=O)oc2ccccc21)NCCc1ccccc1,-8,-1%,31%,0,10%,10%
COc1cccc(-n2nnc3c(=O)n(Cc4cccc(C)c4)cnc32)c1,17,x,x,24*,u,-1%
Clc1ccc(-n2cccc2CN2CCc3c([nH]c4ccccc34)C2c2ccccn2)nc1 (stereo not drawn),2,x,x,-1,-16%,-13%
Cc1nc(NCC2CCCO2)nc2c1C(=O)CC(C)C2 (stereo not drawn),-17,5%,28%[46.1 µM],-1,9%,-14%
CN=c1scc(-c2cccs2)n1/N=C/c1ccc(O)c(O)c1O,-12,u,u,-5,-14%,10µM*
CN(CCOC(=O)c1ccc2c(c1)OCCO2)C(C)(C)C,23,8%,-12%,17*,10%,-5%
CCOC(=O)c1c(NC(=O)CNC2CCCCC2)sc(C)c1C,-5,-20%[46.1 µM],u,5,10µM*,-16%
Cc1onc(C(=O)Nc2sc3c(c2C#N)CCCC3)c1[N+](=O)[O-],82*,x,x,33*,-4%,44%
CCNc1ccc(Br)cc(C(=O)/C=C/c2c(Cl)cccc2Cl)c1=O,13,u,u,1,13µM*,32µM*
Cc1cccc(N(C)c2nc3ccc(C)cc3n3nnnc23)c1,x,1%[46.1 µM],x,x,x,-18%
O=C(NCCc1ccc(Cl)cc1)c1cnc2n(c1=O)CCS2,+,x,x,41*,u,28%
COC(=O)c1sc2ccccc2c1C(=O)OC,-7,-19%[14.3 µM],10%,6,x,20%
Cn1cc(C(=O)c2ccc(Cl)cc2Cl)cc1C(=O)N/N=C(\N)COc1ccccc1,-1,u,u,-3,-23%,-27%
O=C(N/N=C/c1cc(Br)c(O)c(Br)c1)c1cccc(C(F)(F)F)c1,-7,0%,30%,-9,31%,8%
CCOC(=O)C1=C(C)N(Cc2ccc(C(=O)O)cc2)C(=O)NC1c1ccc([N+](=O)[O-])cc1 (stereo not drawn),-13,1%,8%,-3,2%[8.37 µM],-2%
Cc1ccc(Cl)cc1NC(=O)Cn1c(=O)c2ccccc2n2nncc12,x,-6%[46.1 µM],2%[46.1 µM],x,x,-11%
COc1cc(CNc2ccc3[nH]c(=O)[nH]c3c2)ccc1OCC(=O)NC(C)(C)C,16,u,-20%,-1,11%,-5%
O=C(Nc1ccc(F)c(Cl)c1)C1CCN(c2ncnc3c2nc2n3CCCCC2)CC1,5,-23%[46.1 µM],13%[46.1 µM],-2,u,u
CCN1CCN(c2cc3c(nn2)Oc2ccccc2N3C)CC1,52*,2%,u,49*,u,21%
Nc1ccc2nc(-c3ccc(N)c(Cl)c3)[nH]c2c1,77*,u,u,25*,u,7%
CCS(=O)c1ccccc1C(=O)OCC(=O)Nc1cccc(S(=O)(=O)N2CCCCC2)c1 (stereo not drawn),x,x,x,x,10µM*,u

# Bioassay records: PubChem BioAssay, National Center for Advancing Translational Sciences (NCATS)
